Measured values taken from PubChem BioAssay (NCI).
The panel holds about 79,000 compounds, 15% with a hit somewhere; the sample as a whole holds those more often. No stated cut-off is given here; in the data, active means growth inhibition above about 70%; inactive means the rest.

How the values were obtained:
[1] = NCI Yeast Anticancer Drug Screen. Data for the rad50 strain (AID 155);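 further: 0% = growth of vehicle-only cultures of the same strain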; settings: S. cerevisiae rad50 strain growth inhibition; at 50.0 µM; active compounds read high
Summary of the method: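 Vehicle-treated cultures provide the reference for the growth inhibition reported for compound-exposed, repair-deficient yeast.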

[2] = NCI Yeast Anticancer Drug Screen. Data for the mec2-1 strain (AID 157); settings: S. cerevisiae mec2-1 strain, at 50.0 µM, active compounds read high
Summary of the method: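 Yeast mec2-1 mutant treated with compound. Readout: growth inhibition vs vehicle controls.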

[3] = NCI Yeast Anticancer Drug Screen. Data for the sgs1 mgt1 strain (AID 161);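 further: 0% = growth of cultures given vehicle only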; settings: S. cerevisiae sgs1 mgt1 strain, at 50.0 µM, active compounds read high
Summary of the method: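 Read-out: growth inhibition vs vehicle controls. Cells: mutant yeast strain deficient in DNA damage repair.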

[4] = NCI Yeast Anticancer Drug Screen. Data for the cln2 rad14 strain (AID 165);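 further: 0% = growth equal to vehicle treated cultures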; settings: S. cerevisiae cln2 rad14 strain, at 50.0 µM, active compounds read high
Summary of the method: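 cln2 rad14 yeast strain; compound exposure; growth inhibition read vs vehicle controls.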

[5] = NCI Yeast Anticancer Drug Screen. Data for the bub3 strain (AID 167); settings: S. cerevisiae bub3 mutant strain, at 50.0 µM, active compounds read high
Summary of the method: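 Mutant yeast screening strain plus compound; vehicle-treated cultures serve as the 0% inhibition reference.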

[6] = NCI Yeast Anticancer Drug Screen. Data for the mlh1 rad18 strain (AID 175); settings: S. cerevisiae mlh1 rad18 strain growth inhibition; at 50.0 µM; active compounds read high
Summary of the method: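 Yeast w/ defined DNA-repair lesions; compound exposure; growth vs vehicle controls → % inhibition.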

Measured: growth inhibition

Cc1cc(=O)[nH]c(N/N=C2/CCCCC2C)n1 (centres undefined)
inactive: [1] -29.4% | [2] -25% | [3] -7.05% | [4] -0.6% | [5] -24.3% | [6] -21.8%

CSc1nc(N)c(NS(=O)(=O)c2ccccc2)c(=O)[nH]1
inactive: [1] -10.6% | [2] -18.1% | [3] -17.6% | [4] -2.9% | [5] 6.95% | [6] 6.05%

CN(C)C(=O)c1cccc([N+](=O)[O-])c1
inactive: [1] 1% | [2] -3.5% | [3] -4.65% | [4] 2.65% | [5] 13.2% | [6] 31.9%

CCOC(=O)c1sc(N)nc1C
inactive: [1] -17.8% | [2] -12.2% | [3] -17.2% | [4] -21.9% | [5] -11.5% | [6] 0.35%

CCNc1nc(C)nc2c1cnn2-c1ccccc1
inactive: [1] -16.1% | [2] -12.6% | [3] -6.75% | [4] -56.5% | [5] -4.8% | [6] -9.75%

CCC(C)(C)c1ccc(OCCO)cc1
inactive: [1] -29.2% | [2] -29.4% | [3] -20.8% | [4] -12.9% | [5] -19.2% | [6] -23.4%

N#CCC(=O)N/N=C1\C(=O)N(c2ccc(Cl)cc2)C(=O)C(=O)C1c1nc2ccccc2o1 (centres undefined)
inactive: [1] 22.4% | [2] -11.8% | [3] 0.4% | [4] 16.5% | [5] 1.35% | [6] 8.45%

O=C(O)Cc1ccc(OCCCCCOc2ccc(CC(=O)O)cc2)cc1
inactive: [1] 6.05% | [2] 0.25% | [3] 20.6% | [4] -49.9% | [5] -12% | [6] 4.35%

CSc1ccc(NC(=O)Nc2ccc(Cl)cc2[N+](=O)[O-])cc1
inactive: [1] -4.55% | [2] 40.5% | [3] 13.6% | [4] -6.05% | [5] 17.9% | [6] 20.3%

O=C1CC2C3CC(Br)C4C3CC2C14 (centres undefined)
inactive: [1] 4.95% | [2] -0.25% | [3] 1.75% | [4] 6.5% | [5] 7.2% | [6] 4.75%

Cc1c(/C=N/N(C)C)oc2c1cc(O)c1ncccc12
inactive: [1] 2.95% | [2] -4.4% | [3] 20.4% | [4] -1.9% | [5] 4.65% | [6] 2.35%

CSc1nc(SC)c(Nc2cccc(C)c2)c(SC)n1
inactive: [1] -8.65% | [2] 7.7% | [3] 4.2% | [4] -38% | [5] 21.8% | [6] -0.3%

CC(N(C)Cc1ccccc1)C(C)(O)c1ccccc1 (centres undefined)
inactive: [1] -10.4% | [2] 6.55% | [3] 7.75% | [4] -24.9% | [5] 51% | [6] 30.8%

COc1ccccc1C1c2cc3c(cc2OC(C)(OC)C1C)OCO3 (centres undefined)
inactive: [1] -3.4% | [2] -17.2% | [3] 18.1% | [4] -12.7% | [5] -10.2% | [6] 14.1%

C(CN1CCC2CCC(C2)C1)=C(c1ccccc1)c1ccccc1 (centres undefined)
inactive: [1] 3.75% | [2] -1.3% | [3] 15.3% | [4] -17.9% | [5] 26.1% | [6] 4.35%

CC(C)C(NCc1c(O)ccc2c(-c3ccccc3)cc(=O)oc12)C(=O)O (centres undefined)
inactive: [1] -33.5% | [2] -21.6% | [3] -19% | [4] -12.2% | [5] -35.5% | [6] -10.2%

CCC1C(=O)Nc2ccccc21 (centres undefined)
inactive: [1] 16.4% | [2] 16.9% | [3] 1.3% | [4] 7.85% | [5] 13.8% | [6] 8.5%

N#CC(=C1c2ccccc2-c2ccccc21)c1ccccc1
inactive: [1] -14.2% | [2] 7.1% | [3] -2.35% | [4] -2.65% | [5] 2.75% | [6] -20.5%

CC1CC(=O)C2CC(Cl)CCC2(C)C1C (centres undefined)
inactive: [1] -18.1% | [2] -22.6% | [3] -4.6% | [4] -45.4% | [5] -27.4% | [6] -6.05%
